{"source": "PubChem BioAssay", "data": [{"assay": "small-molecule microarray binders of probe aDKK1, primary screen, biochemical, biotinylated probe, 635/667 nm fluorescence (AID 1099);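 also: score merges 667nm spot fluorescence with signal to noise across triplicate slides; reference of the scale not given here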", "settings": "higher = more signal", "values": [{"smiles": "CC#CCOCCC=C1c2ccccc2[C@@H](OC)[C@@H]1C", "composite z-score": -0.168}, {"smiles": "C#CCCCON=C1C[C@@H](O)[C@@H](O)[C@@H]2[C@@H]3C(=O)N(C[C@@H]4CCCO4)C(=O)[C@@H]3CC[C@H]12", "composite z-score": -0.201}, {"smiles": "O=C1[C@H]2[C@H]3[C@H](O)[C@H](O)CC(=NO[C@@H]4O[C@H](CO)[C@@H](O)[C@H](O)[C@H]4O)[C@H]3CC[C@H]2C(=O)N1c1ccc(F)cc1F", "composite z-score": 0.0579}, {"smiles": "CCCNC(=O)OC[C@H]1O[C@H](CCON=C2C[C@@H](O)[C@@H](O)[C@@H]3[C@@H]4C(=O)N(CC)C(=O)[C@@H]4CC[C@@H]23)C=C[C@@H]1Oc1ccc(OC)cc1", "composite z-score": -0.04}, {"smiles": "CC(C)=CCCC(C)=CCON=C1C[C@@H](O)[C@@H](O)[C@@H]2[C@@H]3C(=O)N(c4cccc(Oc5ccccc5)c4)C(=O)[C@@H]3CC[C@H]12", "composite z-score": -0.183}, {"smiles": "COc1ccc(OC[C@@H](CO)OC)cc1", "composite z-score": -0.233}, {"smiles": "COc1ccc(OC[C@H]2CN3[C@@H](CC[C@@H](C)[C@@H]3c3ccc(Br)cc3)C(=O)O2)cc1", "composite z-score": -0.278}, {"smiles": "Cc1ccc(S(=O)(=O)N[C@@H]2COC(=O)CC=C[C@@H](C)[C@H](NS(=O)(=O)c3ccc(C)cc3)COC(=O)[C@H](C)NC(=O)CC=C[C@H]2C)cc1", "composite z-score": -0.472}, {"smiles": "CC(C)CON=C1C[C@@H](O)[C@@H](O)[C@@H]2[C@@H]3C(=O)N(C(C)(C)C)C(=O)[C@@H]3CC[C@@H]12", "composite z-score": -0.58}, {"smiles": "CCOC(=O)CCN1C(=O)[C@H]2[C@H]3[C@H](O)[C@H](O)CC(=O)[C@@H]3CC[C@H]2C1=O", "composite z-score": -0.0674}, {"smiles": "CCOC(=O)[C@H](CC(C)C)NC(=O)CCC1CC(OC(=O)NCc2ccc3c(c2)OCO3)CC2(CCCC(COC(=O)NCCC(C)C)O2)O1", "note": "(some centres not stated)", "composite z-score": -0.494}]}, {"assay": "small-molecule microarray binders of probe aCHRDL2, primary screen, biochemical, biotinylated probe, 635/667 nm fluorescence (AID 1100)", "settings": "higher = more signal", "values": [{"smiles": "O=C1C[C@@H](O)[C@@H](O)[C@@H]2[C@@H]3C(=O)N(c4ccc(F)cc4F)C(=O)[C@@H]3CC[C@H]12", "composite z-score": -0.511}, {"smiles": "Cc1cc(C)c(-c2cc([C@H](C)ON=C[C@@H](C)[C@H](OCc3ccccc3)C(C)C)on2)c(C)c1", "composite z-score": -0.0987}, {"smiles": "CCN1C(=O)[C@H]2[C@H]3[C@H](O)[C@H](O)CC(=NOCC=C(C)CCC=C(C)C)[C@@H]3CC[C@H]2C1=O", "composite z-score": -0.717}, {"smiles": "CC(CCC(=O)OC[C@H]1O[C@H](C#Cc2ccccc2)C=C[C@@H]1Oc1ccc(C)cc1)=NOC[C@@H](C)[C@H](OCc1ccccc1)C(C)C", "composite z-score": -0.506}, {"smiles": "CCOC(=O)CCN1C(=O)[C@H]2[C@H]3[C@H](O)[C@H](O)CC(=NO[C@@H]4O[C@H](CO)[C@@H](O)[C@H](O)[C@H]4O)[C@H]3CC[C@H]2C1=O", "composite z-score": -0.141}, {"smiles": "CC1(C)O[C@H]2OC([C@H](O)CON3C(=O)c4ccccc4C3=O)[C@H](O)[C@H]2O1", "note": "(some centres not stated)", "composite z-score": -0.562}, {"smiles": "CC(CCN1CCc2nc(-c3ccccc3)c(-c3ccccc3)cc2C1)=NO[C@H](C)c1cn([C@H](CO)Cc2ccccc2)nn1", "composite z-score": 0.407}, {"smiles": "CON=C(C)CCN1CCCc2nc(C)c(C)cc21", "composite z-score": -0.429}, {"smiles": "CC(=O)OC[C@H]1O[C@@H](ON=C(C)CCC(=O)OC[C@H]2O[C@H](C#Cc3ccccc3)C=C[C@@H]2Oc2ccc(C)cc2)[C@H](OC(C)=O)[C@@H](OC(C)=O)[C@@H]1OC(C)=O", "composite z-score": -0.561}, {"smiles": "CCN1C(=O)[C@H]2[C@H]3[C@H](O)[C@H](O)CC(=NO[C@H](C)c4cn([C@H](CO)Cc5ccccc5)nn4)[C@@H]3CC[C@H]2C1=O", "composite z-score": -0.681}, {"smiles": "CC(=O)OC[C@H]1O[C@@H](ON=C(C)C)[C@H](OC(C)=O)[C@@H](OC(C)=O)[C@@H]1OC(C)=O", "composite z-score": 0.46}, {"smiles": "CC(C)CON=C1C[C@@H](O)[C@@H](O)[C@@H]2[C@@H]3C(=O)N(c4ccc(F)cc4F)C(=O)[C@@H]3CC[C@@H]12", "composite z-score": -0.462}, {"smiles": "C=C(C)C(=O)OC[C@H]1CN2[C@@H](CC[C@@H](C)[C@@H]2c2ccc(Br)cc2)C(=O)O1", "composite z-score": -0.264}, {"smiles": "CC(CCN1CCCc2nc(C)c(C)cc21)=NOC[C@@H](O)COCc1ccco1", "composite z-score": -0.216}, {"smiles": "O=C1C=C[C@@H](O)[C@@H]2[C@@H]3C(=O)N(Cc4ccc5c(c4)OCO5)C(=O)[C@@H]3CC[C@@H]12", "composite z-score": -0.528}, {"smiles": "CC(C)(C)N1C(=O)[C@H]2[C@H]3[C@H](O)[C@H](O)CC(=NOC[C@@H](O)COCc4ccco4)[C@@H]3CC[C@H]2C1=O", "composite z-score": 0.588}, {"smiles": "C=CC[C@@H]1C=CC(ON=C(C)C)[C@@H](CO)O1", "note": "(some centres not stated)", "composite z-score": -0.127}, {"smiles": "CCC1=NOC(CCC2CC(OC(=O)NCc3cccc4c3OCO4)CC3(CCCC(COC(=O)NCCc4ccc(Cl)cc4)O3)O2)C1", "note": "(configuration not stated)", "composite z-score": -0.341}, {"smiles": "C#CCCCON=C1C[C@@H](O)[C@@H](O)[C@@H]2[C@@H]3C(=O)N(C4CCCCC4)C(=O)[C@@H]3CC[C@@H]12", "composite z-score": -0.287}, {"smiles": "CC(=O)OC[C@H]1O[C@H](CC=NOC[C@@H](O)COCc2ccco2)C=C[C@@H]1OC(C)=O", "composite z-score": -1.06}, {"smiles": "CC(C)=NOC(C)CN1CCCc2nc(C)c(C)cc21", "note": "(configuration not stated)", "composite z-score": -0.696}, {"smiles": "CCOC(=O)[C@H](Cc1ccccc1)NC(=O)CCC1CC(OC(=O)NCc2cccc3ccccc23)CC2(CCCC(COC(=O)NCC3CCCCC3)O2)O1", "note": "(some centres not stated)", "composite z-score": -0.53}, {"smiles": "O=C1C[C@H](c2ccccc2)[C@H](c2ccc(Br)cc2)O1", "composite z-score": -0.939}, {"smiles": "COC(=O)[C@H](C)NC(=O)CCC1CC(OC(=O)NCCc2ccc(F)cc2)CC2(CCCC(COC(=O)NCC3CCCCC3)O2)O1", "note": "(some centres not stated)", "composite z-score": -0.446}, {"smiles": "CN1CCc2nc(-c3ccccc3)c(-c3ccccc3)cc2C1", "composite z-score": -0.225}, {"smiles": "CC#CCOCCC=C1c2ccccc2[C@@H](OC)[C@@H]1C", "composite z-score": -0.42}, {"smiles": "C#CCCCON=C1C[C@@H](O)[C@@H](O)[C@@H]2[C@@H]3C(=O)N(C[C@@H]4CCCO4)C(=O)[C@@H]3CC[C@H]12", "composite z-score": -0.346}, {"smiles": "O=C1[C@H]2[C@H]3[C@H](O)[C@H](O)CC(=NO[C@@H]4O[C@H](CO)[C@@H](O)[C@H](O)[C@H]4O)[C@H]3CC[C@H]2C(=O)N1c1ccc(F)cc1F", "composite z-score": 0.129}, {"smiles": "CCCNC(=O)OC[C@H]1O[C@H](CCON=C2C[C@@H](O)[C@@H](O)[C@@H]3[C@@H]4C(=O)N(CC)C(=O)[C@@H]4CC[C@@H]23)C=C[C@@H]1Oc1ccc(OC)cc1", "composite z-score": -0.39}, {"smiles": "CC(C)=CCCC(C)=CCON=C1C[C@@H](O)[C@@H](O)[C@@H]2[C@@H]3C(=O)N(c4cccc(Oc5ccccc5)c4)C(=O)[C@@H]3CC[C@H]12", "composite z-score": -0.2}, {"smiles": "COc1ccc(OC[C@@H](CO)OC)cc1", "composite z-score": -0.401}, {"smiles": "COc1ccc(OC[C@H]2CN3[C@@H](CC[C@@H](C)[C@@H]3c3ccc(Br)cc3)C(=O)O2)cc1", "composite z-score": -0.345}, {"smiles": "Cc1ccc(S(=O)(=O)N[C@@H]2COC(=O)CC=C[C@@H](C)[C@H](NS(=O)(=O)c3ccc(C)cc3)COC(=O)[C@H](C)NC(=O)CC=C[C@H]2C)cc1", "composite z-score": -0.684}, {"smiles": "CC(C)CON=C1C[C@@H](O)[C@@H](O)[C@@H]2[C@@H]3C(=O)N(C(C)(C)C)C(=O)[C@@H]3CC[C@@H]12", "composite z-score": -1.35}, {"smiles": "CCOC(=O)CCN1C(=O)[C@H]2[C@H]3[C@H](O)[C@H](O)CC(=O)[C@@H]3CC[C@H]2C1=O", "composite z-score": -0.834}, {"smiles": "CCOC(=O)[C@H](CC(C)C)NC(=O)CCC1CC(OC(=O)NCc2ccc3c(c2)OCO3)CC2(CCCC(COC(=O)NCCC(C)C)O2)O1", "note": "(some centres not stated)", "composite z-score": -0.36}]}]}
